Assay results reported in PubChem BioAssay (NCI).
This is part of a sample that, as a whole, favours compounds with a hit. Of some 83,000 tested, about 20% had one in any assay.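 Interpretation: 100, growth as untreated; towards 0, rising growth inhibition; 0, no net growth; 0 to -100, cell death. Compounds scoring below 10 were considered active.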 Activity calls are given as the source filed them.

Columns and labels:
Assay in all cases: NCI-60 one-dose screen, 48 h (100 = growth as untreated, 0 = no growth, -100 = all killed)
Details in all cases: 10 µM unless noted
HCT-15 colon = tested on: HCT-15 colon
HT29 colon = tested on: HT29 colon
SNB-75 CNS = tested on: SNB-75 CNS
SNB-19 CNS = tested on: SNB-19 CNS
U251 CNS = tested on: U251 CNS
PC-3 prostate = tested on: PC-3 prostate
SK-MEL-5 melanoma = tested on: SK-MEL-5 melanoma
UACC-62 melanoma = tested on: UACC-62 melanoma
LOX IMVI melanoma = tested on: LOX IMVI melanoma
SK-MEL-28 melanoma = tested on: SK-MEL-28 melanoma
SK-MEL-2 melanoma = tested on: SK-MEL-2 melanoma
EKVX NSCLC = tested on: EKVX NSCLC
SN12C renal = tested on: SN12C renal
UO-31 renal = tested on: UO-31 renal
TK-10 renal = tested on: TK-10 renal
ACHN renal = tested on: ACHN renal
CAKI-1 renal = tested on: CAKI-1 renal
A498 renal = tested on: A498 renal
CCRF-CEM leukemia = tested on: CCRF-CEM leukemia
MOLT-4 leukemia = tested on: MOLT-4 leukemia

Measured: growth

Cc1ccccc1Nc1n[nH]c(Cc2ccccc2)n1
inactive: HCT-15 colon 108% | HT29 colon 79.1% | SNB-75 CNS 93.9% | SNB-19 CNS 97.6% | U251 CNS 94.3% | PC-3 prostate 86.5% | SK-MEL-5 melanoma 93.9% | UACC-62 melanoma 98.4% | LOX IMVI melanoma 95.5% | SK-MEL-28 melanoma 113% | SK-MEL-2 melanoma 83.8% | EKVX NSCLC 103% | SN12C renal 104% | UO-31 renal 86% | TK-10 renal 90% | ACHN renal 106% | CAKI-1 renal 101% | A498 renal 102% | CCRF-CEM leukemia 97.8% | MOLT-4 leukemia 70.2%

CCCCCCCCCCCCNC(=O)N[C@H](C(=O)N[C@H]1/C=C/OCCNC(=O)/C=C/[C@H](C(C)C)NC1=O)C(C)C
inactive: HCT-15 colon 117% | HT29 colon 34.9% | SNB-75 CNS 46.5% | SNB-19 CNS 47.1% | U251 CNS 43.2% | PC-3 prostate 51.1% | SK-MEL-5 melanoma 46.1% | UACC-62 melanoma 55.4% | LOX IMVI melanoma 55.7% | SK-MEL-28 melanoma 46.3% | SK-MEL-2 melanoma 66.8% | EKVX NSCLC 86.5% | SN12C renal 93.6% | UO-31 renal 93.5% | TK-10 renal 97.1% | ACHN renal 115% | CAKI-1 renal 96.1% | A498 renal 96.1% | CCRF-CEM leukemia 40.6% | MOLT-4 leukemia 51.3%

c1cc(C2CCCCC2)ccc1-c1cnc2nonc2n1
inactive: SNB-75 CNS 26.6% | SNB-19 CNS 37.2% | U251 CNS 21.6% | PC-3 prostate 23.9% | SK-MEL-5 melanoma 22.6% | SK-MEL-28 melanoma 65.5% | EKVX NSCLC 37.3% | SN12C renal 19.5% | UO-31 renal 29% | TK-10 renal 15.6% | ACHN renal 34.6% | CAKI-1 renal 34.2%
active: HCT-15 colon 9.57% | HT29 colon 3.11% | UACC-62 melanoma 8.73% | LOX IMVI melanoma 2.13% | SK-MEL-2 melanoma 8.16% | A498 renal 9.62% | CCRF-CEM leukemia 3.66% | MOLT-4 leukemia -5.4%

O=C(CC(=O)C(F)(F)C(F)(F)C(F)(F)F)c1cc2ccccc2o1
inactive: HCT-15 colon 108% | HT29 colon 103% | SNB-75 CNS 92.2% | SNB-19 CNS 107% | U251 CNS 97.5% | PC-3 prostate 91.1% | SK-MEL-5 melanoma 106% | UACC-62 melanoma 104% | LOX IMVI melanoma 92.4% | SK-MEL-28 melanoma 105% | SK-MEL-2 melanoma 106% | EKVX NSCLC 100% | SN12C renal 103% | UO-31 renal 87.5% | TK-10 renal 108% | ACHN renal 110% | CAKI-1 renal 94.8% | A498 renal 125% | CCRF-CEM leukemia 102% | MOLT-4 leukemia 102%

C[N+](C)(C)CC(=O)N/N=C\c1ccco1
inactive: HCT-15 colon 102% | HT29 colon 92.6% | SNB-75 CNS 83.2% | SNB-19 CNS 112% | U251 CNS 98.7% | PC-3 prostate 95.8% | SK-MEL-5 melanoma 101% | UACC-62 melanoma 101% | LOX IMVI melanoma 101% | SK-MEL-28 melanoma 105% | SK-MEL-2 melanoma 111% | EKVX NSCLC 103% | SN12C renal 106% | UO-31 renal 82.8% | TK-10 renal 95.2% | ACHN renal 107% | CAKI-1 renal 98% | A498 renal 98.7% | CCRF-CEM leukemia 100% | MOLT-4 leukemia 102%

CCCCCCCCN(CCCCCCCC)C(=O)CCl
active: LOX IMVI melanoma -63.3% | CCRF-CEM leukemia -33.4%
inactive: HCT-15 colon 96.1% | HT29 colon 114% | SNB-75 CNS 95.4% | SNB-19 CNS 97.5% | U251 CNS 101% | PC-3 prostate 85.6% | SK-MEL-5 melanoma 88.6% | UACC-62 melanoma 82.9% | SK-MEL-28 melanoma 110% | SK-MEL-2 melanoma 108% | EKVX NSCLC 108% | SN12C renal 93.8% | UO-31 renal 73.3% | TK-10 renal 108% | ACHN renal 100% | CAKI-1 renal 44.9% | A498 renal 99.8% | MOLT-4 leukemia 90.6%

CC(C)CCC(=O)[C@@H](C)[C@H]1[C@@H](OC2OCC(O)C(O)C2NS(C)(=O)=O)C[C@H]2[C@@H]3CC=C4C[C@@H](O)CC[C@]4(C)[C@H]3CC[C@]12C (stereo not given in full)
active: U251 CNS 5.29% | PC-3 prostate 4.46% | SK-MEL-5 melanoma 7.33% | UACC-62 melanoma -22% | SK-MEL-28 melanoma -36.1% | SK-MEL-2 melanoma -36.9% | UO-31 renal -16.1% | A498 renal -58.4% | CCRF-CEM leukemia -8.84% | MOLT-4 leukemia -0.0897%
inactive: HCT-15 colon 14% | HT29 colon 19.6% | SNB-75 CNS 22.2% | SNB-19 CNS 32.1% | LOX IMVI melanoma 21.9% | EKVX NSCLC 27.7% | SN12C renal 75.2% | TK-10 renal 26.1% | ACHN renal 42.1% | CAKI-1 renal 24.1%

COc1ccccc1-[n+]1cc(-c2ccc(-c3ccccc3)cc2)n2c1CCCCC2
active: HT29 colon 1.07% | PC-3 prostate 1.3% | SK-MEL-5 melanoma -78.8% | UACC-62 melanoma 2.5% | SK-MEL-2 melanoma -27% | EKVX NSCLC 9.1% | SN12C renal 0.949% | TK-10 renal 7.69% | A498 renal 9.77% | MOLT-4 leukemia 9.4%
inactive: HCT-15 colon 66% | SNB-75 CNS 16% | SNB-19 CNS 11.7% | U251 CNS 10.6% | LOX IMVI melanoma 11.3% | SK-MEL-28 melanoma 27.8% | UO-31 renal 74.7% | ACHN renal 32.5% | CAKI-1 renal 72.6% | CCRF-CEM leukemia 17.2%

O=C(NNC(=O)c1cccc(Cl)c1)c1ccccc1
inactive: HCT-15 colon 114% | HT29 colon 104% | SNB-75 CNS 99.4% | SNB-19 CNS 119% | U251 CNS 100% | PC-3 prostate 91.1% | SK-MEL-5 melanoma 101% | UACC-62 melanoma 123% | LOX IMVI melanoma 105% | SK-MEL-28 melanoma 119% | SK-MEL-2 melanoma 100% | EKVX NSCLC 103% | SN12C renal 106% | UO-31 renal 99.3% | TK-10 renal 117% | ACHN renal 130% | CAKI-1 renal 103% | A498 renal 73.2% | CCRF-CEM leukemia 98.4% | MOLT-4 leukemia 100%

CCOC(=O)c1ccc(NC(=O)CSC(N)=O)cc1
inactive: HCT-15 colon 99.4% | HT29 colon 126% | SNB-75 CNS 149% | SNB-19 CNS 91.1% | U251 CNS 94.1% | PC-3 prostate 85.6% | SK-MEL-5 melanoma 103% | UACC-62 melanoma 96.8% | LOX IMVI melanoma 85.7% | SK-MEL-28 melanoma 128% | SK-MEL-2 melanoma 98.6% | EKVX NSCLC 128% | SN12C renal 107% | UO-31 renal 56.6% | TK-10 renal 113% | ACHN renal 102% | CAKI-1 renal 108% | A498 renal 111% | CCRF-CEM leukemia 103% | MOLT-4 leukemia 84.6%

C=C(C)[C@@H]1CC[C@]2(C(=O)O)CC[C@]3(C)[C@H](CC[C@@H]4[C@@]5(C)C[C@@H](CC#Cc6ccc(C(C)=O)s6)[C@H](O)C(C)(C)[C@@H]5CC[C@]43C)[C@@H]12
inactive: HCT-15 colon 33.4% | HT29 colon 34.5% | SNB-75 CNS 71.1% | SNB-19 CNS 75.7% | U251 CNS 32.3% | PC-3 prostate 26% | SK-MEL-5 melanoma 43.3% | UACC-62 melanoma 52.3% | LOX IMVI melanoma 65% | SK-MEL-28 melanoma 76.5% | SK-MEL-2 melanoma 51.9% | EKVX NSCLC 53.2% | SN12C renal 68% | UO-31 renal 56.6% | TK-10 renal 49.6% | ACHN renal 47.9% | CAKI-1 renal 40.7% | CCRF-CEM leukemia 44.7% | MOLT-4 leukemia 32.5%
active: A498 renal -3.73%

CCOCCNc1ccc(S(=O)(=O)c2ccc(N)cc2)cc1N
inactive: HCT-15 colon 109% | HT29 colon 114% | SNB-75 CNS 96.7% | SNB-19 CNS 114% | U251 CNS 98.2% | PC-3 prostate 111% | SK-MEL-5 melanoma 102% | UACC-62 melanoma 95.1% | LOX IMVI melanoma 91.1% | SK-MEL-28 melanoma 112% | SK-MEL-2 melanoma 111% | EKVX NSCLC 86.6% | SN12C renal 110% | UO-31 renal 90.8% | TK-10 renal 111% | ACHN renal 106% | CAKI-1 renal 86.7% | A498 renal 83.2% | CCRF-CEM leukemia 96% | MOLT-4 leukemia 107%

O=C1SCN(Cc2ccccc2)CN1Cc1ccccc1
inactive: HCT-15 colon 98% | HT29 colon 90.4% | SNB-75 CNS 91% | SNB-19 CNS 108% | U251 CNS 99.5% | PC-3 prostate 86.3% | SK-MEL-5 melanoma 92.8% | UACC-62 melanoma 89.6% | LOX IMVI melanoma 70.2% | SK-MEL-28 melanoma 111% | SK-MEL-2 melanoma 101% | EKVX NSCLC 101% | SN12C renal 96.3% | UO-31 renal 57.9% | TK-10 renal 111% | ACHN renal 107% | CAKI-1 renal 95.9% | A498 renal 78.2% | CCRF-CEM leukemia 61.3% | MOLT-4 leukemia 71.8%

COC(=O)c1ccc2c(c1)nc(-c1ccc(Cl)cc1)n2-c1cc(C(C)(C)C)[nH]n1
inactive: HCT-15 colon 69.5% | HT29 colon 23% | SNB-75 CNS 47.3% | SNB-19 CNS 78.3% | U251 CNS 38.2% | PC-3 prostate 39% | SK-MEL-5 melanoma 25.9% | UACC-62 melanoma 45.7% | LOX IMVI melanoma 44.2% | SK-MEL-28 melanoma 58% | SK-MEL-2 melanoma 31.6% | EKVX NSCLC 78.3% | SN12C renal 79.1% | UO-31 renal 41.9% | TK-10 renal 86.6% | ACHN renal 75.4% | CAKI-1 renal 50.4% | A498 renal 21.8% | CCRF-CEM leukemia 45.2% | MOLT-4 leukemia 41.8%
